Results published in PubChem BioAssay AID584 (National Center for Advancing Translational Sciences (NCATS), 2007).
In all, about 71,000 compounds went through this assay and about 65 (0.09%) were called active. Calls follow the shape of the dose curve; as a rule, active = well fitted curve in the direction sought with a large enough effect; inconclusive = small, poorly fitted or top-dose-only effect; inactive = flat fitted curve, though single readings scatter. For the sample, actives were picked, then their nearest neighbours and some compounds at random.

The compounds below were run against Beta-lactamase (Escherichia coli (strain K12)) (UniProt P00811) (assay: Promiscuous and Specific Inhibitors of AmpC Beta-Lactamase (assay with detergent)). Settings: purified AmpC, nitrocefin hydrolysis with detergent; series mostly up to 28.7 µM; activity change, negative = inhibition: at the top concentration.
Description: NIH Molecular Libraries Screening Centers Network [MLSCN]
NIH Chemical Genomics Center [NCGC]
PI Name: Shoichet, Brian K.
This aggregation profiling approach exploits the sensitivity of aggregate formation to detergent. Inhibition of b-lactamase is measured in the presence and absence of 0.01% Triton X-100. This particular assay had the prescence of 0.01% Triton X-100. See Pubchem assay "Promiscuous and Specific Inhibitors of AmpC Beta-Lactamase (assay without detergent)" for related screen. Compounds that inhibit only in the absence of detergent are considered likely promiscuous aggregators.
A screen of 1,030 compounds was performed in Brian Shoichet's lab in 96-well format. AmpC activity was measured by following the absorbance at 480 nm. Nitrocefin is a chromogenic substrate: while nitrocefin is yellow (lmax 390 nm), the product of its hydrolysis is red (lmax 486 nm, 17,000 M-1). AmpC beta lactamase was provided by Brian Shoichet and Brian Feng, UCSF.
NCGC Assay Protocol Summary:
20 mM phosphate buffer, pH 7.0
Triton X-100: No Detergent screen: 0.0001%, Detergent screen: 0.01%.
Buffer in columns 3 and 4 as negative control (no enzyme).
5.3 nM AmpC in columns 1, 2, 5-48. Titration of UCSF compound 9 control (from 10 mM, then 1:2) pin-transferred to column 2. Column 1 is neutral (100% activity).
Six uL of reagents were dispensed to 1536-well Greiner black clear bottom plates. Compounds and controls (23 nL) were transferred via Kalypsys PinTool. The plates were incubated for 15 min at room temperature, and then 2 uL of 800 uM solution of nitrocefin was added to start the reaction. The plates were immediately transferred to and read every 20 seconds for 4 min on ViewLux (Perkin-Elmer) High-throughput CCD imager using 480 nm absorbance protocol. During dispense, reagent bottles were kept submerged into 4 deg C water bath.
Keywords: NIH Roadmap, MLSCN, MLI, MLSMR, qHTS, NCGC, AmpC Beta-Lactamase, Aggregation
% is scaled to controls: 0 for no effect and ±100 for the full control effect; potency is read from the fitted curve at half-maximal effect.

Beta-lactamase (Escherichia coli (strain K12)), sequence (P00811 whole entry, looked up): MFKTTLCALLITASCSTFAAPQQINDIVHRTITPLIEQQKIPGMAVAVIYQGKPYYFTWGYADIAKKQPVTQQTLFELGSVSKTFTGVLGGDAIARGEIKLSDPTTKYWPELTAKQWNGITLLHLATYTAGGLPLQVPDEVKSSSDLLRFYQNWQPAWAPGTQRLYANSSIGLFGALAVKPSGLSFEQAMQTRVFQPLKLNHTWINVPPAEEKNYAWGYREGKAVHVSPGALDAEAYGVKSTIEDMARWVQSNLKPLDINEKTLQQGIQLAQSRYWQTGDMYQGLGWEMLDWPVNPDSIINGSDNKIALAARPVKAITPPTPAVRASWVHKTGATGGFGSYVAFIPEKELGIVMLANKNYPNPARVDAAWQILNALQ

Structure (SMILES) | activity change, negative = inhibition | Potency
CC(=O)NC(Cc1ccc(F)cc1)C(=O)O (centres undefined) | 1.35% (inactive) | –
CC(C)Cc1ccc(S(=O)(=O)N2CCN(C(=O)c3ccco3)CC2)cc1 | -7.76% (inactive) | –
COC(=O)c1sc(=S)n(-c2ccccc2)c1N | -0.579% (inactive) | –
CCOc1ccc2nc(NCCNS(=O)(=O)c3ccccc3)c(C#N)cc2c1 | 7.14% (inactive) | –
N#Cc1c2c(c(N3CCN(CCO)CC3)n3c1nc1ccccc13)CCCC2 | -1.69% (inactive) | –
O=C(Nc1ccccc1)N(Cc1cccnc1)Cc1ccco1 | -3.39% (inactive) | –
Nc1nonc1-c1noc(-c2ccc(Br)o2)n1 | -1.42% (inactive) | –
O=C(NC12CC3CC(CC(C3)C1)C2)N1CCCC(CO)C1 (centres undefined) | -4.1% (inactive) | –
CCC(=O)c1ccc(OCC(O)CN2C(=O)NC(C)(C)C2=O)cc1 (centres undefined) | 10.9% (inactive) | –
CC(C)(C)NC(=O)C(c1ccncc1)N(C(=O)CNC(=O)c1ccco1)c1ccc2c(c1)OCO2 (centres undefined) | -3.56% (inactive) | –
CCn1c(CSc2ncccn2)nnc1SCC(=O)N1c2ccccc2CC1C (centres undefined) | 0.00583% (inactive) | –
O=C(CCCCn1c(=O)[nH]c2ccccc2c1=O)NCc1ccc2c(c1)OCO2 | 14.5% (inactive) | –
COc1cccc(-n2c(Cc3cc(=O)[nH]c(=O)[nH]3)nnc2SCC(=O)Nc2ccccc2)c1 | 11.9% (inactive) | –
O=C(CSc1nnc(-c2ccco2)o1)NCC(=O)c1ccccc1 | inactive | –
CCOc1cc(C(=O)N2CCc3cc(OC)c(OC)cc3C2)ccc1OC(F)F | -2.69% (inactive) | –
c1ccc(Nc2n[nH]nc2-c2ccccc2)cc1 | -5.69% (inactive) | –
C[C@@H](C(=O)Nc1ccc2ccccc2c1)[C@@H]1C[C@@]1(C)[C@@H](NC(=O)c1cccnc1)c1ccccc1 | -2.3% (inactive) | –
CC(C)CSC[C@@H]1O[C@H](n2cnc3c(N)nccc32)[C@H](O)[C@@H]1O | -4% [at 5.75 µM] (inactive) | –
O=C(O)Cc1ccc(-c2ccccc2)cc1 | 1% [at 12.8 µM] (inactive) | –
C=CCOc1ccc(C2/C(=C(\O)c3c(C)[nH]c(C(=O)OC)c3C)C(=O)C(=O)N2CCN(C)C)cc1 (centres undefined) | -1.73% (inactive) | –
COc1cc(C2C(C#N)=C(C)NC3=C2C(=O)CC(C)(C)C3)ccc1O (centres undefined) | -0.562% (inactive) | –
Cc1ccc(C)n1-c1ccncc1 | -1.08% (inactive) | –
CC1CCN(Cc2nc3c(c(=O)n(C)c(=O)n3C)n2CCc2ccccc2)CC1 | 13.7% (inactive) | –

Structure (SMILES) | activity change, negative = inhibition | Potency
CCN(CC(=O)NC(C)C)C(=O)CCNC(=O)c1ccc(Cl)cc1 | -4.89% (inactive) | –
O=C(CN(CC1CCCO1)C(=O)CNS(=O)(=O)c1ccccc1)NCc1ccccc1 (centres undefined) | 1.85% (inactive) | –
COc1ccc2[nH]cc(CCNc3cc(-c4ccccc4CN(C)C)ncn3)c2c1 | 9.4% (inactive) | –
Cc1ccc2c(CSc3nncs3)cc(=O)oc2c1 | 13.6% (inactive) | –
CCCC(=O)C1=C(N(C)c2ccccc2)CC(C)(C)C(C(=O)OC)C1=O (centres undefined) | -2.7% (inactive) | –
CCOC(=O)c1cccc(NC(=O)CN(c2ccc(C)cc2)S(=O)(=O)c2c(C)noc2C)c1 | -3.74% (inactive) | –
CCOC(=O)C(C(=O)OCC)C(C#N)c1ccccc1 (centres undefined) | 14.3% (inactive) | –
COC(=O)c1ccc(S(=O)(=O)c2ccc(C(=O)OC)s2)s1 | -1.11% (inactive) | –
CC(C)(O)[C@H]1[C@H]2OC(=O)[C@@H]1[C@]1(O)C[C@H]3O[C@]34C(=O)O[C@H]2[C@]14C | 7.4% (inactive) | –
O=C(Nc1ccccc1)N[C@H]1C[C@H](C(=O)O)Nc2cc(Cl)cc(Cl)c21 | -2.4% (inactive) | –
CCOC(=O)CSc1nnc(CNc2nc(-c3ccccc3)cs2)n1C | 6.67% (inactive) | –
O=C(CN1C(=O)CCC1=O)Nc1ccc(S(=O)(=O)N2CCOCC2)cc1 | -0.675% (inactive) | –
Cc1ccc(Oc2ccc(N)cc2)cc1 | -6.72% (inactive) | –
Cc1cccc2cc(CN(Cc3nnnn3Cc3ccccc3)C3CCCC3)c(=O)[nH]c12 | 30.9% (inactive) | –
c1csc(CN2CCN(Cc3cccs3)C2c2cccs2)c1 | 3.14% (inactive) | –
CC(=O)Oc1ccc(C(=O)Nc2nccs2)cc1 | 9.77% (inactive) | –
Cc1cn(C2C=CC(CO)O2)c(=O)[nH]c1=O (centres undefined) | -3.11% (inactive) | –
CCOc1cc2[nH]c(=S)n(CCCN3CCCC3=O)c(=O)c2cc1OCC | -1.69% (inactive) | –
O/N=C1\CC2(Cc3nonc31)OCCO2 | -0.261% (inactive) | –
C#CCN1C(=O)C(O)(CC(=O)c2cc(OC)ccc2OC)c2ccccc21 (centres undefined) | inactive | –
Cc1ccc(S(=O)(=O)N2CCC(C(=O)N[C@@H](C)C(=O)NCc3ccccc3)CC2)cc1 | -0.931% (inactive) | –
CCON=C1C(C)(C)C(C)(C)C(C)(C)C1(C)C | -1.9% [at 5.75 µM] (inactive) | –
O=c1[nH]c(=O)n([C@H]2C[C@H](O)[C@H](CO)O2)cc1Br | -1.6% (inactive) | –

Structure (SMILES) | activity change, negative = inhibition | Potency
COc1ccc(-n2ncc3c(N4CCCc5ccccc54)ncnc32)cc1 | -4.66% (inactive) | –
CSCCC(NC(N)=O)C(=O)N(C)CC(=O)Nc1ccc(C)cc1 (centres undefined) | 0.529% (inactive) | –
O=C(Oc1cccnc1)c1cc2ccccc2oc1=O | – | 10 µM (active)
Cc1ccc(-c2ccc(=O)n(CC(=O)NCCCN3CCCCC3)n2)cc1 | -2.99% (inactive) | –
CCCn1c(SCC(N)=O)nnc1C(C)C | -2.16% (inactive) | –
O=C1N(Cc2ccc3c(c2)OCO3)c2ccccc2C1(O)c1c[nH]c2ccccc12 (centres undefined) | 1.62% (inactive) | –
COc1ccc(CCN2CNc3c(c(=O)n(C)c(=O)n3C)C2)cc1OC | -3.65% (inactive) | –
COc1cccc(-n2c(SCC(=O)NC3CCCCC3)nc3n[nH]c(C)c3c2=N)c1 | 3.34% (inactive) | –
COc1cccc(NC(=O)c2ccccc2SC)c1 | -2.07% (inactive) | –
CO[C@@H]1/C=C\O[C@]2(C)Oc3c(C)c(O)c4c(O)c(c(CN(C)C)c(O)c4c3C2=O)NC(=O)/C(C)=C\C=C[C@@H](C)[C@@H](O)[C@H](C)[C@@H](O)[C@H](C)[C@H](OC(C)=O)[C@@H]1C | -4.9% [at 5.75 µM] (inactive) | –
CCOc1c(N2CCCCC2)c(=O)c1=O | 10.1% (inactive) | –
O=C1CCc2cc(S(=O)(=O)N3CCC(C(=O)NCc4ccccc4Cl)CC3)ccc2N1 | 11.6% (inactive) | –
COc1ccc(S(=O)(=O)N2CCCC(C(=O)N3CCN(C)CC3)C2)cc1C (centres undefined) | 0.3% (inactive) | –
COc1ccc(C)cc1NC(=O)CSc1nc(SC)ns1 | -4.47% (inactive) | –
NC(=O)c1ccc(OC[C@H](O)CN2CC=C(c3ccc(F)cc3)CC2)cc1 | -3.1% (inactive) | –
CCCCOc1ccc(C(=O)NCc2ccco2)cc1 | 8.19% (inactive) | –
COC(=O)c1nc(NC(=O)c2ccc(Cl)cc2)n[nH]1 | 1.67% (inactive) | –
CCc1nnc(NC(=O)c2ccc(S(=O)(=O)NC3CCCCC3)cc2)s1 | 10.1% (inactive) | –
CC(C)(C)n1nnnc1C(c1ccc2ncccc2c1)N1CCSCC1 (centres undefined) | -3.81% (inactive) | –
CC(C)N(C(=O)COC(=O)c1ccccc1C(=O)N1CCN(c2ccc(F)cc2)CC1)C(C)C | 9.33% (inactive) | –
CC(C)c1cc(CN(C)C)c(O)c(C(C)(C)C)c1 | -4.5% [at 5.75 µM] (inactive) | –
COc1cc(Br)cc(/C=N/c2ncn[nH]2)c1O | -0.505% (inactive) | –
COc1ccccc1-c1nc(C(F)(F)F)c(OC)o1 | -3.4% (inactive) | –
